Source: PubChem BioAssay (NCATS)
Several values for one entry are separate records, joined by “and”; a condition that tells them apart may be missing. Identical values can stand only once. Records with an inconclusive call do not appear. Activity calls are given as the source filed them. Unless noted, the call rests on the fitted dose curve; in most records, active means well fitted curve in the direction sought with a large enough effect; inconclusive means small, poorly fitted or top-dose-only effect, or another doubt; inactive means no such curve, though single readings can be large; an effect the other way counts as inactive or inconclusive.

Columns and labels:
[1] = Cell Viability - SK-N-SH (AID 435; calls by dose curve; further: potency means the concentration at half of the fitted maximal effect); conditions: SK-N-SH neuroblastoma cell viability qHTS
Method in brief: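 CellTiter-Glo ATP luminescence, 20 min RT read; cells pre-plated 5 hr, compound 40 hr at 37 °C, 1500 cells/well, complete medium. Normalized DMSO = 0, 100 uM tamoxifen = 100% inhibition; Hill-fit AC50.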

[2] = Cell Viability - H-4-II-E (AID 543); conditions: H-4-II-E rat hepatoma viability; series mostly up to 92.2 µM;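 further: cells exposed to compound for 40 hours; on the % scale 0 is the no-effect control and ±100 the full control effect; nearly all actives have a fitted effect of over 35% in size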
Method in brief: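 qHTS, rat hepatoma H-4-II-E, 1500 cells/well; 40 hr compound exposure, 37 °C; CellTiter-Glo ATP luminescence after 20 min RT; AC50 by standard Hill fit.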

[3] = Cell Viability - Renal Proximal Tubule (AID 545); conditions: renal proximal tubule cells viability; series mostly up to 91.7 µM;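 further: cells exposed to compound for 40 hours; nearly all actives have a fitted effect of over 40% in size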
Method in brief: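 Rat kidney proximal tubule cells, freshly isolated; 1000 cells/well, 5 hr settle, compound 40 hr 37 °C. CellTiter-Glo 20 min RT, luminescence read. AC50 by standard Hill fit.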

[4] = Cell Viability - Mesenchymal (AID 546); conditions: mesenchymal cells viability, qHTS; series mostly up to 91.7 µM;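 further: cells exposed to compound for 40 hours before reading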
Method in brief: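 Human renal mesenchymal cells (glomerulus-derived), 1000 cells/well, 5 hr 37 °C pre-incubation; compound 40 hr, 37 °C; CellTiter-Glo, 20 min RT; luminescence; AC50 via Hill equation.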

[5] = Cellular Toxicity (caspase-3) Jurkat (AID 655); conditions: Jurkat caspase-3 activation, luminescence; caspase-3 activation: at 92.2 µM (top of the series), DMSO = 0%, tamoxifen = 100%;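 further: cells exposed to compound for 16 h at 37 °C before reading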
Method in brief: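 Luminescent caspase-3/7 readout (aminoluciferin substrate cleavage) in human T-cell leukemia Jurkat cells after 16 hr compound exposure. Concentration-response normalized to DMSO and 100 uM tamoxifen; AC50 by standard Hill equation.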

[6] = Cell Viability - LYMP2-001 (AID 921); conditions: LYMP2-001 lymphoblastoid cell viability; series mostly up to 92.2 µM;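 further: 0% = DMSO only and full inhibition = tetraoctylammonium bromide control wells; nearly all actives have a fitted effect of over 70% in size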
Method in brief: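 CellTiter-Glo luminescence (intracellular ATP) after 24 hr compound exposure at 37 C, 2500 lymphoblastoid cells/well in complete medium. AC50 fitted with standard Hill equation; tetraoctylammonium bromide positive control.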

[7] = Cell Viability - LYMP1-003 - Assay at 40 hr (AID 964); conditions: LYMP1-003 lymphoblastoid viability; series mostly up to 92.2 µM; further: on the % scale 0 is the no-effect control and ±100 the full control effect; nearly all actives have a fitted effect of over 60% in size
Method in brief: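 LYMP1-003 lymphoblastoid cells, 2500/well; 5 hr preincubation, 40 hr compound exposure, 37 C; CellTiter-Glo 30 min RT; luminescence; Hill-fit AC50. Positive control tetraoctylammonium bromide.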

[8] = Cell Viability - LYMP2-004 (AID 966); conditions: LYMP2-004 lymphoblastoid cell viability, qHTS; series mostly up to 92.2 µM;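 further: plate controls were DMSO only for no effect and tetraoctylammonium bromide control for full effect; nearly all actives have a fitted effect of over 65% in size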
Method in brief: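 Luminescent ATP read-out (CellTiter-Glo, 30 min RT) after 24 hr compound exposure at 37 C; 2500 lymphoblastoid cells/well, complete medium. Decrease in ATP = cytotoxicity; AC50 from standard Hill model.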

[9] = Cell Viability - LYMP2-009 (AID 968); conditions: LYMP2-009 lymphoblastoid cell viability; series mostly up to 92.2 µM;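 further: 0% = DMSO alone and the full-kill end = tetraoctylammonium bromide at 92 µM; nearly all actives have a fitted effect of over 55% in size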
[10] = Cell Viability - LYMP2-021 (AID 974); conditions: LYMP2-021 lymphoblastoid cells viability; series mostly up to 92.2 µM;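 further: compound exposure lasts 24 hours at 37 °C; on the % scale 0 is the no-effect control and ±100 the full control effect; nearly all actives have a fitted effect of over 55% in size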
Method in brief: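 ATP luminescence (CellTiter-Glo, 30 min RT) after 24 h compound exposure at 37 C; 2500 human lymphoblastoid cells/well, 5 h settle beforehand. Cytotoxicity = concentration-dependent ATP drop, AC50 by Hill fit.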

[11] = Cell Viability - LYMP2-008 (AID 980); conditions: LYMP2-008 lymphoblastoid cell viability, qHTS; series mostly up to 92.2 µM; further: on the % scale 0 is the no-effect control and ±100 the full control effect; nearly all actives have a fitted effect of over 60% in size
Method in brief: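 Luminescent ATP read-out (CellTiter-Glo, 30 min RT) after 24 hr compound exposure at 37 C of human lymphoblastoid cells in complete medium. Decrease in ATP taken as cytotoxicity; AC50 derived by standard Hill fit of qHTS concentration-response data.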

[12] = Cell Viability - LYMP2-012 (AID 982); conditions: LYMP2-012 lymphoblastoid cell viability qHTS; series mostly up to 92.2 µM;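 further: cellular ATP by luciferase luminescence where a drop means cytotoxicity; cells exposed to compound for one day before reading; 0% = DMSO only and full loss = 92 µM tetraoctylammonium bromide; nearly all actives have a fitted effect of over 55% in size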
[13] = Cell Viability - LYMP2-020 (AID 986); conditions: series mostly up to 92.2 µM;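 further: plate controls were DMSO only for no effect and tetraoctylammonium bromide at 92 µM for full effect; nearly all actives have a fitted effect of over 55% in size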
Method in brief: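 qHTS, 2500 cells/well; 5 hr then 24 hr compound exposure, 37 C; CellTiter-Glo luminescence after 30 min RT; ATP decrease taken as cytotoxicity; AC50 via Hill equation; tetraoctylammonium bromide positive control.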

[14] = target: Glucocorticoid receptor (Homo sapiens) (UniProt P04150); assay: qHTS assay for small molecule agonists of glucocorticoid receptor signaling (AID 588532; active means well fitted curve in the direction sought with a large enough effect in the signal ratio, with a control signal flat; the % refers to the signal ratio;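 further: 100% = dexamethasone at 0.1 µM and 0% = DMSO only wells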); conditions: HeLa MMTV-bla, beta-lactamase ratio, agonist, 18 h; stronger effect = higher value; percent of dexamethasone control, DMSO zero
Glucocorticoid receptor (Homo sapiens), sequence (P04150 whole entry, looked up): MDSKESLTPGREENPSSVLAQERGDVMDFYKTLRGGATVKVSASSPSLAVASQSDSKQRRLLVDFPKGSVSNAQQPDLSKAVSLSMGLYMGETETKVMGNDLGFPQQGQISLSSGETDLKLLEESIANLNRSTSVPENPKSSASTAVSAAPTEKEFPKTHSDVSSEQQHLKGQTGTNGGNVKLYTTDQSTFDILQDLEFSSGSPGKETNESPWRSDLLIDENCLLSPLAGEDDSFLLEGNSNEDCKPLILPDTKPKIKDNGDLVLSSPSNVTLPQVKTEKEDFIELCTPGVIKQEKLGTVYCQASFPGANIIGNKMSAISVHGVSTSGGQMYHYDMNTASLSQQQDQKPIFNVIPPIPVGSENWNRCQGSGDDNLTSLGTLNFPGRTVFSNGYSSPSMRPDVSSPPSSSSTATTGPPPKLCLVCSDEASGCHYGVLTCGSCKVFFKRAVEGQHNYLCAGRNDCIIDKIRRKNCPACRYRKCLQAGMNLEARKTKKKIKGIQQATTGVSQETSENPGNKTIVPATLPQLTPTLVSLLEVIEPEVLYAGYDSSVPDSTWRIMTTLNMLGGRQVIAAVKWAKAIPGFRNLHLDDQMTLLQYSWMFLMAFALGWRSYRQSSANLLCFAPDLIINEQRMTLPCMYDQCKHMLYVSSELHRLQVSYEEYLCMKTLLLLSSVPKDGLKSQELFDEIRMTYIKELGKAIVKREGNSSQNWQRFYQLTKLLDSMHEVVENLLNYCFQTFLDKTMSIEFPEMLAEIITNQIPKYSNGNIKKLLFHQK
Method in brief: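 MMTV-bla HeLa beta-lactamase reporter cells in 1% charcoal/dextran FBS medium, compounds up to 92 uM for 18 h at 37 C, CCF4 readout; normalized to 0.1 uM dexamethasone (100%), EC50 and efficacy from Hill fits.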

[15] = target: Vitamin D3 receptor (Homo sapiens) (UniProt P11473); assay: qHTS assay for small molecule antagonists of vitamin D receptor signaling (AID 588541; calls by dose curve;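 further: receptor activated by calcitriol during compound treatment; on the % scale 0 is the no-effect control and ±100 the full control effect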); conditions: HEK293T VDR-UAS-bla, beta-lactamase ratio, antagonist mode; series mostly up to 76.7 µM
Vitamin D3 receptor (Homo sapiens), sequence (P11473 whole entry, looked up): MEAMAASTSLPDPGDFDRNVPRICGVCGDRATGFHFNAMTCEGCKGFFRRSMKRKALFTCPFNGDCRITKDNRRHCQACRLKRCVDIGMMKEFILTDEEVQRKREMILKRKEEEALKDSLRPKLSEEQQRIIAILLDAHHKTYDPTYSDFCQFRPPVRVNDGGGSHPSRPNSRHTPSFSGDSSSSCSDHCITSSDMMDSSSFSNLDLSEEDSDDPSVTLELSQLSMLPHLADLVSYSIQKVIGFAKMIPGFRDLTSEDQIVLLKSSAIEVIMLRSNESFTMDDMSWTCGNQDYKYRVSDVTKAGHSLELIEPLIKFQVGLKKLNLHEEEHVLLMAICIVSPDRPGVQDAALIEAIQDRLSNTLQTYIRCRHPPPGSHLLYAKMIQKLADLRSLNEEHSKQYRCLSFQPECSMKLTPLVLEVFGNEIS
Method in brief: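 VDR-UAS-bla HEK293T cells in 2% charcoal-stripped FBS were stimulated with 1-alpha,25-dihydroxyvitamin D3 (3 nM final) plus compound for 16 h at 37 C. The beta-lactamase CCF4 readout was normalized to 50 nM agonist and DMSO, and Hill fits gave IC50.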

[16] = qHTS assay for small molecule disruptors of the mitochondrial membrane potential - 5 hr assay (AID 651755; calls by dose curve; further: on the % scale 0 is the no-effect control and ±100 the full control effect; nearly all actives have a fitted effect of over 40% in size); conditions: JC-1-type ratio dye; series mostly up to 92.2 µM
Method in brief: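 Read-out: ratiometric Mito-MPS fluorescence, green monomer (ex 490/em 535) vs red mitochondrial aggregate (ex 540/em 590). HepG2 cells treated 5 hr at 37C before 30 min dye loading.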

[17] = target: Nuclear receptor subfamily 1 group I member 2 (Rattus norvegicus) (UniProt Q9R1A7); assay: qHTS assay for small molecule activators of the rat pregnane X receptor (rPXR) signaling pathway (AID 651751; call rule not given here; further: 0% is about no effect); conditions: rPXR reporter cells, luciferase (One-Glo), 24 h
Nuclear receptor subfamily 1 group I member 2 (Rattus norvegicus), sequence (Q9R1A7 whole entry, looked up): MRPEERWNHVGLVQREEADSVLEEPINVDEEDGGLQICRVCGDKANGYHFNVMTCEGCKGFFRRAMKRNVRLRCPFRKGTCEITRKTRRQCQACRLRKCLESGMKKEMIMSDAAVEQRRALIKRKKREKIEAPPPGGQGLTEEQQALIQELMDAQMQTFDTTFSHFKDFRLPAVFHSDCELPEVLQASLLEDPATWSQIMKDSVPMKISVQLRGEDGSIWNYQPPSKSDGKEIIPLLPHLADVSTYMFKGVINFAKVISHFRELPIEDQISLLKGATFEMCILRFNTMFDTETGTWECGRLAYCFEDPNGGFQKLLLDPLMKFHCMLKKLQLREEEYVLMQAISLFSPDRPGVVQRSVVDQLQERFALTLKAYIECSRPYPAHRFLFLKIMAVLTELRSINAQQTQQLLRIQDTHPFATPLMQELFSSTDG

[18] = Cell Viability - LYMP2-011 (AID 969); conditions: LYMP2-011 lymphoblastoid cells viability; series mostly up to 92.2 µM;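 further: cells exposed to compound for 24 hours; 0% = DMSO only and full inhibition = 92 µM tetraoctylammonium bromide; nearly all actives have a fitted effect of over 60% in size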
Method in brief: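 Luminescent ATP read-out (CellTiter-Glo, 30 min RT) after 24 hr compound exposure at 37 C in human lymphoblastoid cells, 2500 cells/well. Decreasing ATP indicates cytotoxicity; AC50 from standard Hill fit.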

[19] = target: Peroxisome proliferator-activated receptor gamma (Homo sapiens) (UniProt P37231); assay: qHTS assay for small molecule agonists of peroxisome proliferator-activated receptor gamma signaling (AID 588536; active means well fitted curve in the direction sought with a large enough effect in the signal ratio, with a control signal flat, not every such curve was filed as active; the % refers to the signal ratio;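 further: 0% = DMSO basal wells and 100% = rosiglitazone at 2 µM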); conditions: HEK293 PPARg-UAS-bla, beta-lactamase ratio, 16 h, percent of rosiglitazone response, DMSO as zero; series mostly up to 76.7 µM
Peroxisome proliferator-activated receptor gamma (Homo sapiens), sequence (P37231 whole entry, looked up): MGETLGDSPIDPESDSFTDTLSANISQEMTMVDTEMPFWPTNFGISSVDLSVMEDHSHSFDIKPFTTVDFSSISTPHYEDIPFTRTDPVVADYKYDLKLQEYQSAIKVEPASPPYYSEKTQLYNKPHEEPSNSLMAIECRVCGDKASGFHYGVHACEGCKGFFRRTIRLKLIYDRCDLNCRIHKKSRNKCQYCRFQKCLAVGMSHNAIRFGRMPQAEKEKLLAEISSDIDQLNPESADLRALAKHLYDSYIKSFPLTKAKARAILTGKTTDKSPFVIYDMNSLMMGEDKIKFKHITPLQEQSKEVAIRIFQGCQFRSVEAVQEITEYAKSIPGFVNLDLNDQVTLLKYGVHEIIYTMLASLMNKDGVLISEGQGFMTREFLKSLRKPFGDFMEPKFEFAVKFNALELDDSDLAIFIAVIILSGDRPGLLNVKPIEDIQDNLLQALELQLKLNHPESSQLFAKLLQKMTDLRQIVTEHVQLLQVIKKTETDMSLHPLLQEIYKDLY
Method in brief: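 This is an agonist-mode beta-lactamase reporter assay in HEK293 PPAR-gamma-UAS-bla cells with 1% charcoal/dextran FBS. Compound titrations ran 16 h at 37 C before CCF4 detection. EC50 and efficacy are Hill fits scaled to 2 uM rosiglitazone (100%) and DMSO basal.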

[20] = qHTS assay for small molecule activators of the nuclear factor-kappa B (NF-kB) signaling pathway (AID 651749; active means well fitted activation curve with a large enough effect in the signal ratio; the % refers to the signal ratio; further: % of control where 0% means no effect); conditions: NF-kB-bla ME-180 cells, beta-lactamase FRET ratio, 16 h; stronger effect = higher value
Method in brief: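 NF-kB-bla ME-180 cells, 2,000/well; 23 nL compound or DMSO pinned; 16 hr, 37C/5% CO2; beta-lactamase FRET read-out.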

O=C(O)c1cc(Cl)ccc1Cl
inactive: Potency [1] > 92 µM | Potency [2] | outcome [3] | Potency [4] | caspase-3 activation [5] 0.232% | Potency [6] | Potency [7] | Potency [8] | Potency [9] | Potency [10] | Potency [11] | Potency [12] | Potency [13] | activation [14] -4.37% | outcome [15] | Potency [16] | max response [17] -1.07%

Cc1ccc([N+](=O)[O-])cc1
inactive: Potency [2] | outcome [3] | Potency [4] | caspase-3 activation [5] -0.655% | Potency [6] | Potency [7] | Potency [8] | Potency [18] | Potency [10] | Potency [11] | Potency [12] | Potency [13] | activation [14] -2.83% | outcome [19] | outcome [15] | Potency [16] | max response [17] 3.32%

Cc1cc(-c2cc(C)c(N)c(C)c2)cc(C)c1N
inactive: Potency [2] | outcome [3] | Potency [4] | Potency [7] | Potency [8] | Potency [9] | Potency [18] | Potency [10] | Potency [11] | Potency [12] | Potency [13] | activation [14] -0.885% | outcome [19] | outcome [15] | activation [20] 0.737% | max response [17] 14.1%

Nc1ccc(Cc2ccc(N)cc2)cc1
inactive: Potency [2] | outcome [3] | Potency [4] | caspase-3 activation [5] 2.26% | Potency [7] | Potency [8] | Potency [9] | Potency [18] | Potency [11] | activation [14] 1.44% and -0.448% | outcome [19] | outcome [15] | activation [20] -0.031% and 0.544% | max response [17] 4.75% and 4.67%

CCN(N=O)C(N)=O
inactive: Potency [1] > 92 µM | Potency [2] | caspase-3 activation [5] 0.577% | Potency [6] | Potency [7] | Potency [9] | Potency [18] | Potency [10] | Potency [11] | Potency [13] | activation [14] -3.98% | outcome [19] | activation [20] -1.14% | Potency [16]

COC(C)(C)C
inactive: Potency [1] > 92 µM | Potency [2] | outcome [3] | Potency [6] | Potency [7] | Potency [9] | Potency [18] | Potency [10] | Potency [11] | Potency [13] | outcome [15] | activation [20] 1.85% | Potency [16] | max response [17] 3.77%

Cc1cc(Cl)ccc1O
inactive: Potency [2] | outcome [3] | caspase-3 activation [5] 4.09% | Potency [6] | Potency [7] | Potency [8] | Potency [9] | Potency [18] | Potency [10] | Potency [11] | Potency [12] | Potency [13] | activation [14] 0.519% | outcome [19] | outcome [15] | activation [20] 0.374% | Potency [16] | max response [17] -0.864%

ClC(Cl)C(Cl)Cl
inactive: Potency [1] > 92 µM | Potency [2] | outcome [3] | Potency [4] | caspase-3 activation [5] 1.02% | Potency [6] | Potency [7] | Potency [8] | Potency [9] | Potency [18] | Potency [10] | Potency [11] | Potency [12] | Potency [13] | activation [14] 1.52% | outcome [19] | activation [20] -0.991% | Potency [16] | max response [17] 3.27%

Nc1ccc([N+](=O)[O-])cc1N
inactive: Potency [2] | outcome [3] | Potency [4] | caspase-3 activation [5] 17.7% | Potency [6] | Potency [8] | Potency [9] | Potency [18] | Potency [10] | Potency [12] | Potency [13] | outcome [19] | outcome [15] | Potency [16] | max response [17] -5.6% and -2.56%

Nc1ccc(-c2ccccc2)cc1
inactive: Potency [1] > 92 µM | Potency [2] | outcome [3] | caspase-3 activation [5] 2.52% | Potency [6] | Potency [7] | Potency [9] | Potency [18] | Potency [10] | Potency [11] | Potency [12] | Potency [13] | outcome [15] | activation [20] -0.257%

C/C=C/CC#N
inactive: Potency [1] > 92 µM | Potency [2] | outcome [3] | Potency [4] | caspase-3 activation [5] 0.734% | Potency [6] | Potency [7] | Potency [8] | Potency [9] | Potency [18] | Potency [10] | Potency [11] | Potency [12] | outcome [19] | activation [20] 1.19% | Potency [16] | max response [17] -0.823%

c1ccc(OCC2CO2)cc1 (centres undefined)
inactive: Potency [1] > 92 µM | Potency [2] | outcome [3] | Potency [4] | Potency [7] | Potency [18] | Potency [10] | Potency [12] | Potency [13] | activation [14] -7.97% | outcome [19] | outcome [15] | activation [20] 0.652% | Potency [16] | max response [17] -1.75%

Nc1ccccc1-c1ccccc1
inactive: Potency [1] > 92 µM | Potency [2] | outcome [3] | Potency [4] | caspase-3 activation [5] 2.93% | Potency [6] | Potency [7] | Potency [8] | Potency [9] | Potency [18] | Potency [10] | Potency [11] | Potency [13] | activation [14] -2.58% | outcome [19] | outcome [15] | activation [20] -2.55% | max response [17] 0.403%

O=C(Cc1ccccc1)OCc1ccccc1
inactive: Potency [1] > 92 µM | Potency [2] | outcome [3] | Potency [4] | Potency [7] | Potency [8] | Potency [9] | Potency [18] | Potency [11] | Potency [12] | Potency [13] | activation [14] 0.186% | outcome [19] | outcome [15] | Potency [16] | max response [17] -0.53%
